Columns and labels:
Experiment in all cases: pooled miR-30 sensor sort-seq; sequence = guide strand
Details in all cases: shRNA
TUBGCP5 = biological target: TUBGCP5
TUBB2B = biological target: TUBB2B
TUBAL3 = biological target: TUBAL3
TULP4 = biological target: TULP4
TUT1 = biological target: TUT1
TXLNG = biological target: TXLNG
TUSC2 = biological target: TUSC2
UBXN2A = biological target: UBXN2A
UNC5D = biological target: UNC5D
UST = biological target: UST
VAMP8 = biological target: VAMP8
WFDC12 = biological target: WFDC12
XAGE3 = biological target: XAGE3
XAGE5 = biological target: XAGE5
XCL2 = biological target: XCL2
XKR5 = biological target: XKR5

Sequence: ATCTCTTCCAACTAGCAGCTTT
- sensor-assay potency score (higher = more potent) (TUBGCP5): -0.582

Sequence: TAGTAAACATTGATTCTCTCCA
- sensor-assay potency score (higher = more potent) (TUBB2B): 0.0212

Sequence: AACATTGATTCTCTCCAGCTGC
- sensor-assay potency score (higher = more potent) (TUBB2B): -0.381

Sequence: TTCATTGTTGGTACTGACCCAC
- sensor-assay potency score (higher = more potent) (TUBAL3): 0.0791

Sequence: TTGTCCACCATGAAGGTACAGT
- sensor-assay potency score (higher = more potent) (TUBAL3): -0.604

Sequence: TTTTTCTGCAGTACTAACCAGT
- sensor-assay potency score (higher = more potent) (TUBGCP5): -0.246

Sequence: GTAAACATTGATTCTCTCCAGC
- sensor-assay potency score (higher = more potent) (TUBB2B): -1.79

Sequence: TTGATCTTGTTCTTCTAACGGT
- sensor-assay potency score (higher = more potent) (TUBGCP5): 0.145

Sequence: TAAACTATGAGGAAACTGGGAG
- sensor-assay potency score (higher = more potent) (TUBGCP5): 0.101

Sequence: AACATTGTAGAACTTGACCATG
- sensor-assay potency score (higher = more potent) (TULP4): -1.37

Sequence: TAGTTCTACCAGGTGCCGGTGC
- sensor-assay potency score (higher = more potent) (TUT1): -0.799

Sequence: TTCTTCTTCCTCTCGTGCCTGC
- sensor-assay potency score (higher = more potent) (TXLNG): -0.0706

Sequence: TCCTCATCATAGAACATAGAGC
- sensor-assay potency score (higher = more potent) (TUSC2): -1.99

Sequence: TTGCACTCTGAATCTTGCTGAC
- sensor-assay potency score (higher = more potent) (TXLNG): 0.000943

Sequence: TACAGCTGTCGTCTGGTTGGTC
- sensor-assay potency score (higher = more potent) (TULP4): -0.0173

Sequence: TTCTCTGTTATAAAGTCACTGC
- sensor-assay potency score (higher = more potent) (TXLNG): -0.298

Sequence: AATCAGATTCTTATGCACTCGC
- sensor-assay potency score (higher = more potent) (TUSC2): 0.0606

Sequence: TTCGATGAGCTTCTTTAGCTTC
- sensor-assay potency score (higher = more potent) (TXLNG): -0.258

Sequence: TAGGAAGTACTCAGAGAGCTGA
- sensor-assay potency score (higher = more potent) (TUT1): 0.227

Sequence: TTTAGTTGTACTTCCTGCTGTT
- sensor-assay potency score (higher = more potent) (TXLNG): 0.906

Sequence: ATTCTTATGCACTCGCCTCAGC
- sensor-assay potency score (higher = more potent) (TUSC2): -1.06

Sequence: TCTAGCAGTGGTGAAGCTGGAG
- sensor-assay potency score (higher = more potent) (TUT1): -0.366

Sequence: TGTCTCCTCATAGAACTCGTGA
- sensor-assay potency score (higher = more potent) (TUSC2): -0.468

Sequence: TCTCCTCATAGAACTCGTGAGC
- sensor-assay potency score (higher = more potent) (TUSC2): -1.05

Sequence: TTTTATAGATTACTGCACCGAG
- sensor-assay potency score (higher = more potent) (TULP4): 0.0761

Sequence: AAACACACTTCGAAGTCCCTGG
- sensor-assay potency score (higher = more potent) (TUT1): 0.0034

Sequence: TTCTCGCAGCTCGTAGTTCTAC
- sensor-assay potency score (higher = more potent) (TUT1): -0.83

Sequence: TCGTAGTTCTACCAGGTGCCGG
- sensor-assay potency score (higher = more potent) (TUT1): -1.53

Sequence: ATTTGCTTCTGAACACTCCTGC
- sensor-assay potency score (higher = more potent) (TXLNG): 0.776

Sequence: TCTTGGTGACGATTGTCTCCTC
- sensor-assay potency score (higher = more potent) (TUSC2): -0.566

Sequence: TTAAACTATTCAAAACTGCTAA
- sensor-assay potency score (higher = more potent) (TXLNG): -0.454

Sequence: TCATCATAGAACATAGAGCCGC
- sensor-assay potency score (higher = more potent) (TUSC2): -0.771

Sequence: TTGTCCATGACAACACTGGCCA
- sensor-assay potency score (higher = more potent) (TUT1): -0.399

Sequence: TTGGGGTCTCTGCTAGTTCCGA
- sensor-assay potency score (higher = more potent) (TUT1): -1.32

Sequence: TTCCTTACGTTTGAACACCTTA
- sensor-assay potency score (higher = more potent) (TXLNG): -0.525

Sequence: TCATAGAACATAGAGCCGCGGC
- sensor-assay potency score (higher = more potent) (TUSC2): -0.488

Sequence: TAGAACATAGAGCCGCGGCGCG
- sensor-assay potency score (higher = more potent) (TUSC2): -1.07

Sequence: TTCTCATTGAGCTCATTCCTTT
- sensor-assay potency score (higher = more potent) (TXLNG): -0.993

Sequence: TTTGGACTCGATACACCCCAGG
- sensor-assay potency score (higher = more potent) (TUT1): -0.836

Sequence: TTGGTGACGATTGTCTCCTCAT
- sensor-assay potency score (higher = more potent) (TUSC2): 0.0125

Sequence: TACTGAGGGAGACATCACCGTG
- sensor-assay potency score (higher = more potent) (TUT1): -1.54

Sequence: TGACAGAACTTGACCACAGGGC
- sensor-assay potency score (higher = more potent) (TUT1): 0.248

Sequence: TTCTTCTGCTCGGCTGTCCAGG
- sensor-assay potency score (higher = more potent) (TULP4): -0.627

Sequence: TAACGTCTTATTGTGACGCTGA
- sensor-assay potency score (higher = more potent) (TXLNG): 0.553

Sequence: TTAAAGTCACTCAAAGTCCTAG
- sensor-assay potency score (higher = more potent) (TULP4): 0.213

Sequence: AAGCTTGCTCAGCTCCTGCTGC
- sensor-assay potency score (higher = more potent) (TUSC2): -0.817

Sequence: TTCTTGGTGACGATTGTCTCCT
- sensor-assay potency score (higher = more potent) (TUSC2): -0.377

Sequence: TTTCTTTGTCATCTTTTCCATT
- sensor-assay potency score (higher = more potent) (TXLNG): -0.923

Sequence: TCCTTGTCCATGACAACACTGG
- sensor-assay potency score (higher = more potent) (TUT1): -1.19

Sequence: TTTTAGTTGTACTTCCTGCTGT
- sensor-assay potency score (higher = more potent) (TXLNG): 0.554

Sequence: TTTTATATTTACATCTACCTGT
- sensor-assay potency score (higher = more potent) (UBXN2A): 0.256

Sequence: TATATTTACATCTACCTGTTTC
- sensor-assay potency score (higher = more potent) (UBXN2A): -0.892

Sequence: TACATTTGTTTATCAATCCTGA
- sensor-assay potency score (higher = more potent) (UNC5D): -0.0896

Sequence: TAGATAACTAGATCAACACGTG
- sensor-assay potency score (higher = more potent) (UNC5D): -0.0609

Sequence: TTCATTTTTAGTAAGCCTGGTT
- sensor-assay potency score (higher = more potent) (UST): 0.157

Sequence: TTGTACACCACCTGGCTTGGGA
- sensor-assay potency score (higher = more potent) (UST): -0.187

Sequence: TAATATTCTTAACTCCCTCCAC
- sensor-assay potency score (higher = more potent) (VAMP8): 0.103

Sequence: TGCAGGTAACAACACTTCCTTT
- sensor-assay potency score (higher = more potent) (WFDC12): -1.24

Sequence: TTTAAGTCAAATATCTTAGATA
- sensor-assay potency score (higher = more potent) (XAGE3): -0.923

Sequence: TGAGCAAGTCGTAAACATCGTC
- sensor-assay potency score (higher = more potent) (XAGE5): -0.511

Sequence: TATGTGAGACTTCACTCCCTAC
- sensor-assay potency score (higher = more potent) (XCL2): -0.968

Sequence: TTTCAGTTGGTGGTTCCTCTTG
- sensor-assay potency score (higher = more potent) (XAGE3): -0.62

Sequence: TCTCCTGACCAGGTGCAGGATC
- sensor-assay potency score (higher = more potent) (XAGE3): -0.873

Sequence: TGCTAACTGGCAGTCGCTGGGT
- sensor-assay potency score (higher = more potent) (XCL2): -0.761

Sequence: TTCTTCTTGTTGAGGCTCTGGC
- sensor-assay potency score (higher = more potent) (XAGE5): -0.323

Sequence: TTCAGTTGGTGGTTCTTCTTGT
- sensor-assay potency score (higher = more potent) (XAGE5): 0.414

Sequence: TTCTGCTAACTGGCAGTCGCTG
- sensor-assay potency score (higher = more potent) (XCL2): -1.02

Sequence: TATCTCCGCATTCATCCCCAGT
- sensor-assay potency score (higher = more potent) (XAGE5): -1.35

Sequence: TTCCTCTTGCTGAGGCTCCTCA
- sensor-assay potency score (higher = more potent) (XAGE3): -0.958

Sequence: TTCTCTAATAAATATAGTGTAT
- sensor-assay potency score (higher = more potent) (XKR5): -1.07

Sequence: TGGCATTTTAAATTGTTCTGAT
- sensor-assay potency score (higher = more potent) (XAGE3): -0.221

Sequence: TTAGTTATTACAAGCACACAGG
- sensor-assay potency score (higher = more potent) (XKR5): -0.438

Sequence: TGGTACACTTCTCCTCGGCCTA
- sensor-assay potency score (higher = more potent) (XAGE3): -1.1

Sequence: TTGATTCTGCTAACTGGCAGTC
- sensor-assay potency score (higher = more potent) (XCL2): -0.401

Sequence: TAGGCACTTGAATCTCAGCTGC
- sensor-assay potency score (higher = more potent) (XAGE5): -0.239

Sequence: TCTTGATTCTGCTAACTGGCAG
- sensor-assay potency score (higher = more potent) (XCL2): -0.712

Sequence: AAGTCGTAAACATCGTCTTGGT
- sensor-assay potency score (higher = more potent) (XAGE5): -0.56

Sequence: TATCTGTGAAGTCTGAGGCTAG
- sensor-assay potency score (higher = more potent) (XKR5): 0.0293

Sequence: CTTGATTCTGCTAACTGGCAGT
- sensor-assay potency score (higher = more potent) (XCL2): -1.63

Sequence: TTTTAAATTGCTCTGATTTTGG
- sensor-assay potency score (higher = more potent) (XAGE5): -0.858

Sequence: TCACACAGGTCCTCCTATGTGA
- sensor-assay potency score (higher = more potent) (XCL2): -0.506

Sequence: TCTTCTTCTCTCTCCTGACCAG
- sensor-assay potency score (higher = more potent) (XAGE3): -1.02

Sequence: ATAATCTCAGTCCATGAGGGTG
- sensor-assay potency score (higher = more potent) (XCL2): -1.29

Sequence: TAAAAGGTGAGTATAATCTCAG
- sensor-assay potency score (higher = more potent) (XCL2): -0.178

Sequence: TTCTTCTCTCTCCTGACCAGGT
- sensor-assay potency score (higher = more potent) (XAGE3): -0.766

Sequence: TGCACCCTGATCTTCTTCTCTC
- sensor-assay potency score (higher = more potent) (XAGE3): -0.916

Sequence: CTATGTGAGACTTCACTCCCTA
- sensor-assay potency score (higher = more potent) (XCL2): -0.487

Sequence: TTGGTGGTTCTTCTTGTTGAGG
- sensor-assay potency score (higher = more potent) (XAGE5): -1.63

Sequence: TAAGTTATTCTACTATTCCTTT
- sensor-assay potency score (higher = more potent) (XKR5): -0.571

Sequence: CAAGTCGTAAACATCGTCTTGG
- sensor-assay potency score (higher = more potent) (XAGE5): -0.817

Reference: the OligoGym collection
